The target of assay [1] is Rho-associated protein kinase 1 (Homo sapiens) (UniProt Q13464). Particulars: at 1 µM.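 Note: reported values are mean percent inhibition of ROCK1.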
Assay [2] has as its target Rho-associated protein kinase 2 (Homo sapiens) (UniProt O75116). Particulars: at 0.1 µM.
Assay [3] has the same target. The settings on record: at 1 µM.
The target in assay [4] is Ribosomal protein S6 kinase alpha-1 (Homo sapiens) (UniProt Q15418). The settings on record: at 0.1 µM.
Assay [5] shares this target. The settings on record: at 1 µM.
The target in assay [6] is Ribosomal protein S6 kinase alpha-3 (Homo sapiens) (UniProt P51812). The settings on record: at 0.1 µM.
Assay [7] shares this target. Particulars: at 1 µM.
For assay [8], the target named is Ribosomal protein S6 kinase alpha-2 (Homo sapiens) (UniProt Q15349). Particulars: at 0.1 µM.
Assay [9] has the same target. Particulars: at 1 µM.
For assay [10], the target named is Ribosomal protein S6 kinase alpha-6 (Homo sapiens) (UniProt Q9UK32). The settings on record: at 0.1 µM.
Assay [11] has the same target. The settings on record: at 1 µM.
For assay [12], the target named is T1, Serine/threonine-protein kinase Sgk1 (Homo sapiens) (UniProt O00141).
T1 sequence (whole entry): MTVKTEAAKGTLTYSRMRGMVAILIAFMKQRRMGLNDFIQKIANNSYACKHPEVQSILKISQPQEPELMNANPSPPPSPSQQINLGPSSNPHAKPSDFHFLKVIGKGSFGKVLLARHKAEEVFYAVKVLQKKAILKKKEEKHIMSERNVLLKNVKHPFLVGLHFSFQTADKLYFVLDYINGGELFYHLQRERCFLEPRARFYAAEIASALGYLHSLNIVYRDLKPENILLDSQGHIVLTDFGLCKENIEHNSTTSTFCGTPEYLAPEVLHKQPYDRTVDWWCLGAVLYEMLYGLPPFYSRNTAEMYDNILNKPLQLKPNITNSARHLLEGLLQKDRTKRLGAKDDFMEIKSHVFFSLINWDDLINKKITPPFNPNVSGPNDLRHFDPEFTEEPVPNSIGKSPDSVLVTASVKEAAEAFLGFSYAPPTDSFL
Particulars: at 0.1 µM.

In assay [13] the target is T1, Serine/threonine-protein kinase Sgk1 (Homo sapiens). Particulars: at 1 µM.
For assay [14], the target named is T2, Serine/threonine-protein kinase Sgk2 (Homo sapiens) (UniProt Q9HBY8).
T2 sequence (whole entry): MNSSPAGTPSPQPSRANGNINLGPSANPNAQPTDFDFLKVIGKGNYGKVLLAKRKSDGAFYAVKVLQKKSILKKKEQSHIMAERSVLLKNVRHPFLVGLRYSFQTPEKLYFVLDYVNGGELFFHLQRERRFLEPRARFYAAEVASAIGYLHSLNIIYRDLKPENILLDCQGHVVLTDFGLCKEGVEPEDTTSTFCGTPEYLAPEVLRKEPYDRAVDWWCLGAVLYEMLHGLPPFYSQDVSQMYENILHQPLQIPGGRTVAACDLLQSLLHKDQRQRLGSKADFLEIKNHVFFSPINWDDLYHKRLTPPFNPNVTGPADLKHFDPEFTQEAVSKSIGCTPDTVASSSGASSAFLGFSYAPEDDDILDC
Particulars: at 0.1 µM.

The target of assay [15] is T2, Serine/threonine-protein kinase Sgk2 (Homo sapiens). Particulars: at 1 µM.
For assay [16], the target named is T3, Serine/threonine-protein kinase Sgk3 (Homo sapiens) (UniProt Q96BR1).
T3 sequence (whole entry): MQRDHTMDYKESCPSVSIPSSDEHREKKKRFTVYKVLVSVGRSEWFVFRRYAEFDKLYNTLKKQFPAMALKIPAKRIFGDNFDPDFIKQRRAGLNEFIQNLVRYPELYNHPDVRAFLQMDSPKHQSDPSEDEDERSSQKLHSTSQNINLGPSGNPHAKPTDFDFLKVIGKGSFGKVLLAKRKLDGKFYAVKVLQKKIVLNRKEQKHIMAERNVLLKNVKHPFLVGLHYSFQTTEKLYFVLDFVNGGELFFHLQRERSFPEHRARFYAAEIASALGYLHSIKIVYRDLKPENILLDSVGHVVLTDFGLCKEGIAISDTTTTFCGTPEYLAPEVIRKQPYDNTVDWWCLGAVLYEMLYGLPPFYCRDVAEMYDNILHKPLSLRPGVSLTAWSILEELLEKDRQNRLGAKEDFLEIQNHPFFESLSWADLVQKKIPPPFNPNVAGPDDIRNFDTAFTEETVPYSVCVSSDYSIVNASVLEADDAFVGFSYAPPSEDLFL
Particulars: at 0.1 µM.

Assay [17] addresses T3, Serine/threonine-protein kinase Sgk3 (Homo sapiens). Particulars: at 1 µM.
In assay [18] the target is 5'-AMP-activated protein kinase catalytic subunit alpha-1 (Homo sapiens) (UniProt Q13131). Particulars: at 0.1 µM.
Assay [19] has the same target. Particulars: at 1 µM.
The target of assay [20] is 5'-AMP-activated protein kinase catalytic subunit alpha-2 (Homo sapiens) (UniProt P54646). The settings on record: at 0.1 µM.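 Note: mean inhibition measured on the AMPK complex of alpha2, beta1 and gamma1 subunits.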

Drawing on ChEMBL document CHEMBL1961873, “Compounds: GSK PKIS; Assays: Nanosyn kinase panel” (2012), this text covers inhibition for seven molecules.

Usually inhibition stands for the change of the read-out against control, counted positive when it falls.

Chain of Rho-associated protein kinase 1 (Homo sapiens) (Q13464 2-1354 limits assumed): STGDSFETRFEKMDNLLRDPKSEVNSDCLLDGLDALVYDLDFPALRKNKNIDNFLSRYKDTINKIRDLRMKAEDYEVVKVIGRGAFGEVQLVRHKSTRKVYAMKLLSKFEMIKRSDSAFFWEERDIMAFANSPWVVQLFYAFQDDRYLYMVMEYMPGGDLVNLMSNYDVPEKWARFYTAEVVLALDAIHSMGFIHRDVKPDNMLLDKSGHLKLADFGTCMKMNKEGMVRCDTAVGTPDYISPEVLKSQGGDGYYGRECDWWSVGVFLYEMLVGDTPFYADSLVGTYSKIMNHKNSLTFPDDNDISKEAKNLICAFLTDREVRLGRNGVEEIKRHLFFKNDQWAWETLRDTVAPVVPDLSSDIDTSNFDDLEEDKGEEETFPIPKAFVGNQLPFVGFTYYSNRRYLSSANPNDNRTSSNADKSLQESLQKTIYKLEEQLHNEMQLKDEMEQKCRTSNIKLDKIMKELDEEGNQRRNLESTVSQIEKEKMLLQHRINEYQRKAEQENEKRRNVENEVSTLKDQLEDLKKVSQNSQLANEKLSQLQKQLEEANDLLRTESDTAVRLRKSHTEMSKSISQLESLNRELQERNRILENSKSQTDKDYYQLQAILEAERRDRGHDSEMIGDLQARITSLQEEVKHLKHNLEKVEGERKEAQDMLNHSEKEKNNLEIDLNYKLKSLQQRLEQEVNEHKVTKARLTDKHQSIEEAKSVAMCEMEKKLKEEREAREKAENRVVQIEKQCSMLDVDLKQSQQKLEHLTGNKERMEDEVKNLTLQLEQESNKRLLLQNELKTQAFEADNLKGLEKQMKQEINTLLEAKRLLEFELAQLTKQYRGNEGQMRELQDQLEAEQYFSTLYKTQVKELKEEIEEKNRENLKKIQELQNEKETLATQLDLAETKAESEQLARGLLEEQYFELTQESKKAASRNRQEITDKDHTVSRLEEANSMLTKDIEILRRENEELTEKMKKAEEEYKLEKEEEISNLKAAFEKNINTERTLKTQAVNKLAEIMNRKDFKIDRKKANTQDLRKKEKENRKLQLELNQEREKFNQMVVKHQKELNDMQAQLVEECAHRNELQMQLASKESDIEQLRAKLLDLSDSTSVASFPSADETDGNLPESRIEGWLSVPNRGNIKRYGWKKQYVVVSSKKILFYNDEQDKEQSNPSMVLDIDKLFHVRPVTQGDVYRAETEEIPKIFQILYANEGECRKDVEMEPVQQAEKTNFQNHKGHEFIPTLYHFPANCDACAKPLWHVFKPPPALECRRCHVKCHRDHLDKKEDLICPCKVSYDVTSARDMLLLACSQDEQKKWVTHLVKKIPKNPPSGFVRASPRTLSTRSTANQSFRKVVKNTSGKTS
Chain of 5'-AMP-activated protein kinase catalytic subunit alpha-1 (Homo sapiens) (Q13131 whole entry, looked up): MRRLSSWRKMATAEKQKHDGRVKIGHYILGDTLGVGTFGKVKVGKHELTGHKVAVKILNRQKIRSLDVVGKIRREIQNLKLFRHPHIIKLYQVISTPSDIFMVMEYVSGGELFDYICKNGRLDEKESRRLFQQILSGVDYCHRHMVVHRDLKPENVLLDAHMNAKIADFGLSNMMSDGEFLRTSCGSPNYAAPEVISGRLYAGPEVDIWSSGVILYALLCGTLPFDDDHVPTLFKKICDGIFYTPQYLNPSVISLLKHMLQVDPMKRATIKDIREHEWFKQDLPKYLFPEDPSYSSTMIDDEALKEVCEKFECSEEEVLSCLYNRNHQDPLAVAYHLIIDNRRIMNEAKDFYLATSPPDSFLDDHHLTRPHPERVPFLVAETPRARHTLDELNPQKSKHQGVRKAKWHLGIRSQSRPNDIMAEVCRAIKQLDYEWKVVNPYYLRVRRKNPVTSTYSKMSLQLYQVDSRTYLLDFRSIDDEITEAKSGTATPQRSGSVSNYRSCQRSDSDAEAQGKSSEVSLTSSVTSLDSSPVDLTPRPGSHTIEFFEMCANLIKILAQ
Chain of Rho-associated protein kinase 2 (Homo sapiens) (O75116 whole entry, looked up): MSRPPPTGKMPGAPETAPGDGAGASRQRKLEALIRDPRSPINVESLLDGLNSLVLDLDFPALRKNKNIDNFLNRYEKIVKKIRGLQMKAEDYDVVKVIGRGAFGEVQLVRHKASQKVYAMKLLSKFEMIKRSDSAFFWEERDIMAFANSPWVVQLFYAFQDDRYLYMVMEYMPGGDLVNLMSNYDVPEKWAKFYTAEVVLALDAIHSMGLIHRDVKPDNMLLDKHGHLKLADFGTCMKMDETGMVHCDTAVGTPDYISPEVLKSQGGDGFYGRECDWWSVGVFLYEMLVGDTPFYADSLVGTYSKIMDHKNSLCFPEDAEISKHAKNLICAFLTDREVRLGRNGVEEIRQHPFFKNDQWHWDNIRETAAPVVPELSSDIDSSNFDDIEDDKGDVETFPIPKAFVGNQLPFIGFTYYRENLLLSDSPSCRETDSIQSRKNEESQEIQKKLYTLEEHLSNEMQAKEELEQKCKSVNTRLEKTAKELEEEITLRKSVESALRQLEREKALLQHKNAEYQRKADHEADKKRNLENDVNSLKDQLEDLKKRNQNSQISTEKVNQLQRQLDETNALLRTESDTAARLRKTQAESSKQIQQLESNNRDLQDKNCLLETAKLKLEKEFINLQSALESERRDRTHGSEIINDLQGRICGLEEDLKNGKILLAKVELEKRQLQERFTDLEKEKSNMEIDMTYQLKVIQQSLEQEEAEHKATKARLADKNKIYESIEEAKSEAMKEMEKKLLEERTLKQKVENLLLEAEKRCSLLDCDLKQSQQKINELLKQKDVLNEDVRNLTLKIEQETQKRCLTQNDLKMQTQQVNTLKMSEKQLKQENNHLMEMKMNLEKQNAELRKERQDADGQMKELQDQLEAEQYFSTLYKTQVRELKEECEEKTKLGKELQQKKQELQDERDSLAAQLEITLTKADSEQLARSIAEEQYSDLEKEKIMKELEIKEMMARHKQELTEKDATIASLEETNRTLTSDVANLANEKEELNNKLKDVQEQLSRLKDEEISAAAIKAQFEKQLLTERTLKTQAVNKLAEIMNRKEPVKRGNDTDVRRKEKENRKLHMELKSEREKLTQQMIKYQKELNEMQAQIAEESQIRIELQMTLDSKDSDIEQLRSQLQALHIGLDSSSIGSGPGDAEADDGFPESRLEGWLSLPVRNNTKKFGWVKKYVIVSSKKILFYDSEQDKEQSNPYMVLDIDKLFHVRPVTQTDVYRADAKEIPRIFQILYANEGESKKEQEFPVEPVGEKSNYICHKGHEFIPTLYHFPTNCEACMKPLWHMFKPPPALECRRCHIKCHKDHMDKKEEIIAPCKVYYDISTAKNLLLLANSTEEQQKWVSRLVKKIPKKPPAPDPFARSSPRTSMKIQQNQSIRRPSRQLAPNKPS
Chain of Ribosomal protein S6 kinase alpha-2 (Homo sapiens) (Q15349 whole entry): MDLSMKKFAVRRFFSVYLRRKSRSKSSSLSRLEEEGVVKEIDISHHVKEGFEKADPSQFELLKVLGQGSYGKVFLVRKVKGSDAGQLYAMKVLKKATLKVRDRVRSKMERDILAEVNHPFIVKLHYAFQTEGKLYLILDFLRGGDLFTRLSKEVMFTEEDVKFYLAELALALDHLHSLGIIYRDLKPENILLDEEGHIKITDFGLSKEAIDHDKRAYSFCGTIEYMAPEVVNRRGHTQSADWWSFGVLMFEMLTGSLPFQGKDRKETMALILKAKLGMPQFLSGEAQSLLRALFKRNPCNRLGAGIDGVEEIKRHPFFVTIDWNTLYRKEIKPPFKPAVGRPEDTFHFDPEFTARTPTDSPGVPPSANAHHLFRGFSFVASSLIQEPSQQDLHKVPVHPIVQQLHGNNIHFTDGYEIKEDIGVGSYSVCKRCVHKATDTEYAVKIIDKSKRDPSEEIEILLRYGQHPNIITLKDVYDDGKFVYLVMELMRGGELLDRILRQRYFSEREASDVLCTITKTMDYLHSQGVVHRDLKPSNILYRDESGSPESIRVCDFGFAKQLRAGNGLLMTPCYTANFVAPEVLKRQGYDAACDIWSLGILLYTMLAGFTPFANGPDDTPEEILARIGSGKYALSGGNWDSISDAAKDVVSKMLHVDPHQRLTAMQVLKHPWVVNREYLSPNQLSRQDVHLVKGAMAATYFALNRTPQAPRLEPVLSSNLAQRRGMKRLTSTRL
Chain of Ribosomal protein S6 kinase alpha-1 (Homo sapiens) (Q15418 whole entry): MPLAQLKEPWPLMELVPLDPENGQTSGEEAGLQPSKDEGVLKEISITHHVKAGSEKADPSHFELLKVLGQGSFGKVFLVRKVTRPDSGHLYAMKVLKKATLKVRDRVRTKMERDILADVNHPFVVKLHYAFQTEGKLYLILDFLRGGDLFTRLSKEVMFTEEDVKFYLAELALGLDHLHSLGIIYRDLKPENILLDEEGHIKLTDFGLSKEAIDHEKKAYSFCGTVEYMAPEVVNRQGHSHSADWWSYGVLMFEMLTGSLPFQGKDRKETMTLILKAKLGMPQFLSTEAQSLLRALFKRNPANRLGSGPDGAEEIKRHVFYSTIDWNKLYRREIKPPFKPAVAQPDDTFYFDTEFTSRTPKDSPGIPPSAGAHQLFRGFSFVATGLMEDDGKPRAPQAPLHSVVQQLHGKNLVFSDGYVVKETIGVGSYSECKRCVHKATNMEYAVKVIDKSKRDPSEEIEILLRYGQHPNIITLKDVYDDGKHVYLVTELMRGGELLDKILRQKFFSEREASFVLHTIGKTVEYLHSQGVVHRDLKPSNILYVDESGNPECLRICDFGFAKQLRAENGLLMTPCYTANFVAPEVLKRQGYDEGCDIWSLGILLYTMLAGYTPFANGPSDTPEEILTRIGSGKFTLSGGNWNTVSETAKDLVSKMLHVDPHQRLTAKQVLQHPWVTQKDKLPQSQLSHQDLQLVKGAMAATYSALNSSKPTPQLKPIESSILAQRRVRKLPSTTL

For `CCS(=O)(=O)c1ccc(OC)c(Nc2ncc(-c3ccccc3Cl)o2)c1`, the inhibition in [1] was -0.3%; in assay [2] it was 1.15%; in [3] it was 2.53%; in [4], 1.95%; in assay [5], 5.76%; in [6] it was 0.57%. The inhibition in assay [7] was 4.01%; in assay [8], 0.2%; in [9], 4.26%; in [10], 2.01%; in [11] it was 3.92%; in [12], -0.42%. Besides, the inhibition in assay [13] is 2.5%; in [14], -1.58%; in [15], -2.15%; in [16], -0.26%; in assay [17] it was -1.36%; in [18], 1.54%. The inhibition in [19] was 0.82%; in assay [20] it was -1.8%.

Consider `O=C(Nc1n[nH]c2nc(-c3ccc(O)cc3)c(Br)cc12)C1CC1`, for which the inhibition worked out at 1.33% in [1]; 4.18% in [2]; 6.43% in assay [3]; 7.28% in [4]; 33% in assay [5]; 10.3% in [6]. In addition, the inhibition in assay [7] was determined as 44.8%; in [8] it was 22.4%; in [9] it was 70.6%; in [10], 16.4%; in assay [11] it was 59.7%; in [12], 3.83%. The inhibition in assay [13] worked out at 12.1%; in assay [14], 6.54%; in assay [15] it was 24.8%; in assay [16], 5.88%; in assay [17] it was 16.7%; in assay [18] it was 5.78%. In addition, the inhibition in assay [19] came to 20.1%; in [20], 4.36%.

`C#Cc1cccc(Nc2ncnc3ccc(OCCCCNCCS(C)(=O)=O)cc23)c1`: the inhibition in [1] is 2.52%; in [2] it was 3.83%; in [3] it was 6.92%; in [4], 3.85%; in assay [5] it was 5.51%; in assay [6], 2.14%. Also, the inhibition in assay [7] is 3.87%; in [8], 3.31%; in assay [9], 4.55%; in assay [10], 1.75%; in assay [11], 3.55%; in assay [12] it was 3.74%. Besides, the inhibition amounted to 5.99% in [13]; 3.88% in assay [14]; 4.33% in assay [15]; 3.82% in [16]; 4.46% in assay [17]; 4.2% in [18]. The values for the inhibition in [19] and in assay [20] were 6.4% and 4.13%, respectively.

Turning to `COc1cc(C)c(N(C)C(=O)CN(C)C)cc1Nc1nc(Nc2cccc(F)c2C(N)=O)c2cc[nH]c2n1`, the inhibition is 1.48% in assay [1]; 0.89% in [2]; -0.53% in assay [3]; 1.17% in [4]; 3.02% in [5]; 1.14% in assay [6]. The inhibition in [7] worked out at 1.43%; in assay [8], 1.84%; in [9] it was 2.69%; in [10], 1.67%; in assay [11], 4.74%; in assay [12] it was 1.3%. Also, the inhibition was 0.1% in [13]; -3% in [14]; 3.7% in assay [15]; 0.02% in [16]; 0.78% in assay [17]; 1.44% in assay [18]. Moreover, the results for the inhibition in [19] and in [20] were 0.94% and -0.28%, respectively.

Turning to `COc1ccc2cc(-c3c(-c4ccncc4)nc(-c4ccc([S+](C)[O-])cc4C)n3C)ccc2c1` (stereo not given), the inhibition in [1] was -0.59%; in assay [2], -0.57%; in assay [3] it was -0.64%; in [4], -0.66%; in assay [5], -1.48%; in assay [6], -0.38%. Further, the inhibition was -0.28% in [7]; 0.02% in assay [8]; -0.67% in assay [9]; -0.13% in [10]; 0.61% in assay [11]; -0.3% in assay [12]. The inhibition in assay [13] is 0.17%; in assay [14], -1.2%; in [15], 0.22%; in assay [16] it was -0.05%; in assay [17], 0.65%; in assay [18] it was -0.62%. For the same molecule, the values for the inhibition in assay [19] and in assay [20] were -0.8% and 3.22%, respectively.

Regarding `COC(=O)Nc1nc2ccc(Sc3ccc(NC(=O)Nc4cc(C(F)(F)F)ccc4F)cc3)cc2[nH]1`, the inhibition was -0.72% in assay [1]; 0.53% in assay [2]; -0.19% in assay [3]; -0.4% in assay [4]; 0.24% in assay [5]; -0.27% in [6]. In addition, the inhibition was -1.87% in [7]; 47.7% in [8]; 2.97% in assay [9]; 48.6% in assay [10]; 0.24% in assay [11]; 0.54% in assay [12]. Besides, the inhibition in [13] is 4.52%; in assay [14], 0.41%; in assay [15], 0.74%; in assay [16] it was -0.29%; in assay [17], 0.03%; in [18], 0.86%. In addition, the inhibition is 0.23% in assay [19] and -4.11% in [20].

Regarding `Fc1ccc(-c2ncn(C3CCNCC3)c2-c2ccnc(Oc3ccc4c(c3)OCO4)n2)cc1`, the inhibition in assay [1] is 5.2%; in [2], 4.88%; in assay [3] it was 8.46%; in assay [4], 1.84%; in assay [5] it was 3.67%; in assay [6], -0.4%. The inhibition came to 2.18% in assay [7]; 2.81% in assay [8]; 4.39% in assay [9]; 0.63% in assay [10]; 3.03% in assay [11]; 3.72% in [12]. Moreover, the inhibition in assay [13] came to 3.6%; in [14], 2.63%; in [15], 3.07%; in assay [16] it was 6.26%; in assay [17] it was 4.11%; in assay [18] it was 2.72%. For the same molecule, the inhibition came to 3.99% in [19] and 3.86% in [20].
